The results in this text go back to PubChem BioAssay (Tox21).

A short description of test [1]: cAMP Responsive Elements (CRE) small molecule antagonists, cell-based qHTS assay: qHTS cell viability counter screen (AID 2060913). Further: nearly all actives have a fitted effect of over 40% in size. The procedure, abridged:
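CRE-bla HEK293T cells (2,000/well, 18 h) given compound plus NKH477 0.25 uM final for 3 h at 37C; viability counter-screen by CellTiter-Glo luminescence in same wells after 30 min.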
A general note: In qHTS, concentration-response curves come from the screen itself.

Test [2] in a line: cAMP Responsive Elements (CRE) small molecule agonists, cell-based qHTS assay: qHTS cell viability counter screen (AID 2060914). Further: nearly all actives have a fitted effect of over 50% in size. A digest of the protocol: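 Cells are seeded and incubated 18 h, treated with compounds in DMSO for 3 h, read for the bla reporter, then given CellTiter-Glo; luminescence is measured after 30 min at room temperature.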

SMILES strings stand for the structures. Results filed as inconclusive are left out. A number with no mark means an inactive call. Activity calls are given as the source filed them. The call rests on the fitted dose curve; in most records, active means well fitted cell-killing curve with a large enough effect in the repeat runs; inconclusive means weak or mixed curves, or effect the other way; inactive means flat fitted curve, though single readings scatter.
On the % scale 0 is the no-effect control and ±100 the full control effect.

With `CCCCCCCC#N`, the Potency entry in test [1] and in test [2] was “inactive” each time.
Regarding `O=C(Nc1ccc2c(c1)Cc1ccccc1-2)C(F)(F)F`, the Potency entry in test [1] and in test [2] was “inactive” each time.
For the compound `O=CO`, the viability change, negative = cytotoxic in test [1] is -5.83% [at 8.39 µM]. The activity change, negative = cytotoxicity in test [2] is -4.64% [at 8.39 µM].
Take `C=CCOC(=O)CC(C)C`: the Potency result in test [1] and in test [2] was “inactive” each time.
For the compound `Cc1ncc(CO)c(CO)c1O`, the Potency entry in test [1] and in test [2] was “inactive” each time.
In the case of `Nc1ccn([C@@H]2O[C@H](CO)[C@@H](O)C2(F)F)c(=O)n1`, the Potency entry in test [1] and in test [2] was “inactive” each time.
As for `O=C(NCCc1c[nH]c2ccccc12)c1cccnc1`, the Potency result in test [1] and in test [2] was “inactive” in each case.
As for `O=C(O)c1cc(N=Nc2ccc(S(=O)(=O)Nc3ccccn3)cc2)ccc1O`, the Potency entry in test [1] and in test [2] was “inactive” in each case.
`CN(C)c1ccc(/C=C/c2ccc([N+](=O)[O-])cc2)cc1`: the viability change, negative = cytotoxic in test [1] was 10.9% [at 8.39 µM]. In addition, the activity change, negative = cytotoxicity in test [2] was 5.22% [at 8.39 µM].
Turning to `CO[C@H]1C=CO[C@@]2(C)Oc3c(C)c(O)c4c(O)c(c5c(c4c3C2=O)=NC2(CCN(CC(C)C)CC2)N=5)NC(=O)/C(C)=C\C=C/[C@H](C)[C@H](O)[C@@H](C)[C@@H](O)[C@@H](C)[C@H](OC(C)=O)[C@@H]1C`, the Potency result in test [1] and in test [2] was “inactive” in each case.
With `C=CCCCCCCCCCC`, the Potency result in test [1] and in test [2] was “inactive” each time.
With `c1ccc(C(O[C@H]2CCCN(CCc3ccc4c(c3)OCO4)C2)c2ccccc2)cc1`, the Potency result in test [1] and in test [2] was “inactive” each time.
